# Measurements published in PubChem BioAssay AID624288 (National Center for Advancing Translational Sciences (NCATS), 2012).
# In all, about 340,000 compounds went through this assay and about 1,400 (0.41%) were called active. Not shown: some 4% with an inconclusive outcome. Calls follow the shape of the full dose curve; cell line not stated here. What follows is part of a selection rich in actives, with near analogues and random picks from the rest. Where a call stands in place of a potency, no number is given.
# Assay: qHTS for Antagonists of gsp, the Etiologic Mutation Responsible for Fibrous Dysplasia/McCune-Albright Syndrome: qHTS; also: nearly all actives have a fitted effect of over 65% in size
# Details: gsp-mutant cells, cAMP HTRF, 30 min; series mostly up to 76.9 µM
# Method in brief: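 HTRF cAMP measurement after 30 min RT detection following 30 min, 37C compound treatment alongside […] (added as 300 uM solution) in G418-selected cells seeded at 2000/well and grown 16–24 h.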
# Potency is read from the fitted curve at half-maximal effect.
row,SMILES,Potency
1,Cc1nnc(SCC(=O)Nc2cccc(N)c2)n1-c1ccccc1,inactive
2,CCN1C[C@@H]2[C@@H]3C(=O)N(Cc4ccccc4)C(=O)[C@@H]3[C@](C)(C1=O)N2C(=O)c1ccc(C(C)(C)C)cc1,inactive
3,COc1ccc(/C=C2\SC(=S)N(CC(=O)NNC(=O)c3ccncc3)C2=O)cc1,inactive
4,Cc1nn(-c2ccccc2)c(C)c1NC(=O)COc1ccc(Cl)cc1Cl,50.1 µM (active)
5,Cc1cc(N2C(=O)C(=O)/C(=C(/O)c3ccc(Cl)cc3)C2c2cccc(Br)c2)no1 (configuration not stated),inactive
6,O=[N+]([O-])c1ccc(N=NNc2ccc([N+](=O)[O-])cc2)cc1,inactive
7,O=S(=O)(O)c1cc2onnc2c2ccccc12,inactive
8,Cc1nc2c(C(=O)NCc3ccc4c(c3)OCO4)c[nH]n2c(=O)c1Cc1ccccc1F,28.2 µM (active)
9,O=C(O)c1ccc(-n2nc(-c3ccccc3)c3ccccc3c2=O)cc1,44.7 µM (active)
10,O=C(CCCCCn1c(=S)[nH]c2cc3c(cc2c1=O)OCO3)N1CCN(c2ccc(F)cc2)CC1,inactive
11,CC(=O)OCC(COC(C)=O)OC(C)=O,35.5 µM (active)
12,O=[N+]([O-])c1ccccc1/C=N/n1c(COc2ccccc2)n[nH]c1=S,inactive
13,Cc1noc(C)c1NC(=O)Nc1ccc2c(c1)C(=O)N([C@H](C)CO)C[C@H](C)[C@@H](CN(C)C(=O)Nc1ccccc1)O2,inactive
14,O=c1ccn([C@@H]2O[C@H](CNS(=O)(=O)c3cc4ccccc4s3)[C@@H](O)[C@H]2O)c(=O)[nH]1,inactive
15,CCCCNC1(C#N)CCN(Cc2ccccc2)CC1,inactive
16,COc1ccc(/C=C2/SC(=O)N(CCCCCC(=O)Nc3ccccc3C(=O)O)C2=S)cc1,22.4 µM (active)
17,O=C(CCl)NNc1nc(-c2ccccc2)c2cc(Cl)ccc2n1,inactive
18,O=C(NCc1ccc2c(c1)OCO2)c1cc(F)c(F)cc1Cl,inactive
19,O=C1NCC(Nc2ccccc2)C(=O)N1 (configuration not stated),inactive
20,COc1ccc2nc(N3C(=O)C(O)=C(C(=O)c4ccco4)C3c3ccco3)sc2c1 (configuration not stated),inactive
21,CSc1ncccc1C(=O)Nc1nc2ccc(F)cc2s1,39.8 µM (active)
22,O=C(O)c1ccc(Cn2cnc3c(=S)nc[nH]c32)cc1,inactive
23,O=C(CC(=O)c1cccnc1)c1ccccc1,inactive
24,CC(C)CN1CC(C)C(=O)N(c2ccccc2)C1=S (configuration not stated),inactive
25,O=S1(=O)CSCS(=O)(=O)C1,inactive
26,CCCNC(=O)CCn1nc(-c2ccccc2)c2ccccc2c1=O,inactive

row,SMILES,Potency
1,COc1ccc(-c2sc3ccc(OC)cc3c2C#Cc2ccccn2)cc1,28.2 µM (active)
2,CC(C)OC(=O)c1ccc(NCc2cc(O)ccc2O)cc1Cl,inactive
3,COc1ccc(Cn2c(=O)sc3ccccc32)cc1OC,11.2 µM (active)
4,CCOC(=O)N1CCN(C(=O)c2ccc(CN(c3ccc(C)c(C)c3)S(C)(=O)=O)cc2)CC1,22.4 µM (active)
5,CC1(C)N=C(N)NC(Nc2ccc(Cl)cc2)=N1,inactive
6,CC1C(C)N(C(=O)CCl)c2ccccc2N1C(=O)CCl (configuration not stated),inactive
7,O=C(Nc1ccc2ccccc2c1)Nc1ccc2snnc2c1,31.6 µM (active)
8,O=C(CCCN1C(=O)/C(=C/c2ccccc2)SC1=S)Nc1ccc(O)cc1,inactive
9,COc1ccc(CCC(=O)Nc2ccc(Cl)c(S(=O)(=O)N3CCOCC3)c2)cc1OC,inactive
10,Cc1cc(C)c2oc(C(=O)Nc3ccc(S(=O)(=O)Nc4nccc(C)n4)cc3)cc(=O)c2c1,inactive
11,COc1cccc(CNS(=O)(=O)c2ccc3c(c2)CC(C)N3C(=O)C2CCC2)c1 (configuration not stated),inactive
12,COc1cccc(C(=O)Nc2nnc(S(=O)(=O)N3CCOCC3)s2)c1,inactive
13,Cc1ccc(C)c(N2CCN(C(=O)CCc3nc4ccccc4[nH]3)CC2)c1,inactive
14,CCCCCCCCNS(=O)(=O)CCNC1CCCCC1,inactive
15,O=C(NN=CC=Cc1ccccc1)C(O)C(O)C(=O)NN=CC=Cc1ccccc1 (configuration not stated),inactive
16,O=C(Nc1ccc(Cl)cc1)c1cccc(OC(=S)N2CCOCC2)c1,inactive
17,Cc1cccc(NC(=S)N2CCC(C(=O)c3ccc(F)cc3)CC2)c1,inactive
18,Cc1nc2ccc(NC(=O)c3cccc(S(=O)(=O)N4CCOCC4)c3)cc2s1,inactive
19,CC(C)(C)OC(=O)N1CCC(C(=O)Nc2cccc(C(=O)NCCc3ccccc3)c2)CC1,inactive
20,COc1ccc(NC(=O)C2=CC(c3ccc(OC)c(OC)c3)=NS(=O)(=O)N2C)cc1,39.8 µM (active)
21,OCC1(CO)CC2(C1)CC(CO)(CO)C2,inactive
22,Nc1nonc1-n1nnc(C(=O)N/N=C/c2c[nH]c3ccccc23)c1-c1ccccc1,31.6 µM (active)
23,Cc1nc(N)nc(Cl)c1CCC1OCCO1,inactive
24,CS(=O)(=O)N(CC(=O)Nc1ccc(Cl)c(Cl)c1)C1CCCCC1,inactive
25,Cc1ccccc1OCC(=O)Nc1ccc2c(c1)ncn2C,inactive
26,COC(=O)Cc1c(-c2[nH]c3ccccc3c2CC(=O)OC)[nH]c2ccccc12,inactive

row,SMILES,Potency
1,O=C(Nc1c[nH]c(=O)[nH]c1=O)OCc1ccccc1,inactive
2,CCN1CCN(Cc2c(O)ccc3c(=O)c(-c4ccc(OC)c(OC)c4)c(C(F)(F)F)oc23)CC1,inactive
3,CCCc1ccc(-c2c(C)sc(NC(=O)c3ccnn3C)c2C#N)cc1,20 µM (active)
4,COc1ccc(N=C2C=CC(=O)O2)cc1,inactive
5,Cc1ccc(S(=O)(=O)CCC(=O)OCC(=O)N(C)Cc2ccccc2)cc1,inactive
6,COc1ccccc1C1/C(=C(/O)c2ccc(OC(C)C)cc2)C(=O)C(=O)N1c1cc(C)on1 (configuration not stated),28.2 µM (active)
7,N=C1C(c2nc3ccccc3s2)=C(O)CN1NC(=O)c1ccc([N+](=O)[O-])cc1,inactive
8,O=c1c2ccccc2ncn1CCc1ccncc1,inactive
9,Cc1sc2ncnc(N3CCC(C(=O)Nc4ccc(F)cc4Cl)CC3)c2c1C,39.8 µM (active)
10,O=C(NNC1CC(=O)N(c2cccc(Cl)c2)C1=O)c1cccnc1 (configuration not stated),inactive
11,O=C(Cc1ccc([N+](=O)[O-])cc1)NCCc1ccc2c(c1)OCO2,inactive
12,Fc1ccccc1/C=N/n1c(-c2cccnc2)n[nH]c1=S,28.2 µM (active)
13,O=c1c2ccccc2c(-c2ccccc2)nn1-c1ccccn1,inactive
14,OCCN1CCN(CCO)C1=S,inactive
15,CCSc1nsc(NC(=O)Nc2cccc(C(C)=O)c2)n1,25.1 µM (active)
16,COc1ccc(/C=C/C(=O)c2ccc(NS(=O)(=O)c3ccc(C)cc3)cc2)cc1O,inactive
17,C=CCn1c(=O)n(C)c2c(=O)n(C)c(=O)n(C)c21,inactive
18,Cc1cc2ccccn2c1C(=O)c1cccc(F)c1,inactive
19,NC(=O)C1(Nc2ccc(-c3ccccc3)cc2)CCCC1,inactive
20,COc1ccc(/C=C2\SC(=S)N(CCCC(=O)NC3CCCC3)C2=O)cc1OC,inactive
21,O=C(N/N=C/c1cccc(Br)c1)c1ccc(N2CCCC2=O)cc1,31.6 µM (active)
22,Cc1nn(-c2ccc([N+](=O)[O-])cc2)c(N)c1-c1ccccc1,inactive
23,CCOc1ccccc1NC(=S)C(=C([O-])c1ccc2c(c1)OCCO2)[n+]1ccc(CC)cc1,inactive
24,Cc1ccc(NC(=O)Nc2nnc(-c3ccncc3)s2)cc1,50.1 µM (active)
25,O=C(Nc1nncs1)c1cccc(S(=O)(=O)N2CCCCC2)c1,inactive
26,O=C1CC(c2ccccc2)=NN1c1ccc([N+](=O)[O-])cc1,35.5 µM (active)

row,SMILES,Potency
1,CC(=O)c1cccc(NC(=S)N2CCCC2)c1,inactive
2,CCn1nccc1C(=O)Nc1ccc(Cl)c(Cl)c1,inactive
3,O=C(O)C(=Cc1ccccc1[N+](=O)[O-])c1ccccc1,inactive
4,COc1cccc(C(=O)Nc2nnc(S(=O)(=O)N3CCCCC3)s2)c1,inactive
5,COCC(=O)N(C)[C@H]1C[C@H]2c3cc(Oc4ccccc4C)ccc3CCN2C(=O)[C@H]1[C@H](C)O,inactive
6,C(=N/Nc1cc(N2CCOCC2)nc(N2CCOCC2)n1)/c1ccccc1,inactive
7,CCSc1nsc(NC(=O)Nc2ccccc2OC)n1,inactive
8,CCc1ccc(NC(=O)Nc2ccncc2)cc1,inactive
9,CCOc1cc(C(=O)N(Cc2ccccc2)c2ccc(C)cc2)ccc1OCC(=O)N1CCOCC1,inactive
10,COc1ccc(/C=C2\SC(=O)N(CCC(=O)NCCCn3ccnc3)C2=O)cc1,inactive
11,O=C1/C(=C\c2ccc(O)cc2)CCC1CNc1ccc(Cl)cc1 (configuration not stated),inactive
12,Cc1nn(-c2ccccc2)c(C)c1NC(=O)CCl,inactive
13,O=c1c2ccccc2c(-c2ccc(F)cc2)nn1-c1ccc(C(F)(F)F)cc1,inactive
14,Cc1noc(C)c1NC(=O)Nc1ccc2c(c1)C(=O)N([C@H](C)CO)C[C@H](C)[C@@H](CN(C)S(=O)(=O)c1cn(C)cn1)O2,inactive
15,COc1ccc(Nc2ccc3ccccc3c2)cc1,inactive
16,Cc1nn(-c2ncccn2)c2c1C(=O)CC(C)(C)C2Br (configuration not stated),inactive
17,COc1ccc(C(=O)NC2CCCc3c2cnn3-c2cccc(C)c2C)c(OC)n1 (configuration not stated),39.8 µM (active)
18,Cc1ccc(Nc2c(O)nc[nH]c2=O)cc1C,inactive
19,CCOC(=O)C1CCCN(C(=O)CN(c2ccc(OC)cc2)S(=O)(=O)c2c(C)noc2C)C1 (configuration not stated),inactive
20,Cc1nn(-c2ccccc2)c(C)c1NC(=O)COC(=O)c1cc(Cl)ccc1O,inactive
21,CCCCC(=O)NC(c1ccc(OC)c(OC)c1)c1ccc2cccnc2c1O (configuration not stated),inactive
22,Cc1cc(C(=O)Nc2c(C)nn(Cc3ccccc3)c2C)on1,inactive
23,CNc1nc(=O)n(C2CCCO2)cc1C (configuration not stated),inactive
24,CC(C)Cn1cnc2c(SCc3ccc(Cl)cc3)nc(N)nc21,inactive
25,COc1ccc(N)c(C)c1,inactive
26,O=C(CSc1nnc(C2CC2)n1Cc1ccccc1)Nc1cccnc1Cl,7.94 µM (active)

row,SMILES,Potency
1,COc1cccc(CNS(=O)(=O)c2ccc3c(c2)CC(C)N3C(C)=O)c1 (configuration not stated),inactive
2,COC(=O)Cn1nc(-c2ccccc2)c2cc(Cl)ccc21,31.6 µM (active)
3,Cc1ccc(SCC(=O)N2CCN(c3ccc(F)cc3)CC2)cc1,inactive
4,CN(O)C(=S)c1ccccc1,inactive
5,CSc1nsc(NC(=O)Nc2ccccc2)n1,inactive
6,CN(C(=O)c1cccc(NC(=O)Cc2ccc(NC(=O)C3CCCN(C(=O)C4CCCC4)C3)cc2)c1)C1CCC1 (configuration not stated),inactive
7,Cc1cc(NC(=O)COn2nnc3ccccc32)no1,inactive
8,O=C1COc2c1ccc(O)c2O,inactive
9,COc1ccc(CNC(=O)CN2C(=O)c3ccccc3S2(=O)=O)cc1,inactive
10,O=S(=O)(Nc1ccc2ccccc2c1)N1CCCCC1,inactive
11,CC(C)OCCCNc1ncnc2c1[nH]c1ccc(F)cc12,39.8 µM (active)
12,Cc1cc(N2C(=O)C(=O)/C(=C(/O)c3ccccc3)C2c2cccc(Br)c2)no1 (configuration not stated),inactive
13,Cc1[nH]n(-c2cccc(Cl)c2)c(=O)c1-c1ccc(Cl)cc1,28.2 µM (active)
14,CCOC(=O)N(Cc1ccccc1)C1CC1,inactive
15,Cc1cc(NC(=O)COc2ccc([N+](=O)[O-])cc2)no1,inactive
16,CN(C(=O)c1ccc(NC(=O)Cc2cccc(NC(=O)C3CCN(C(=O)c4ccccc4)CC3)c2)cc1)C1CC1,inactive
17,O=C(COc1ccc(Cl)cc1[N+](=O)[O-])N1CCCCC1,inactive
18,CC(C)[C@@H](C(=O)OCC(=O)c1ccc2c(c1)NC(=O)CO2)N1C(=O)c2ccccc2C1=O,inactive
19,O=C(CCNC(=O)c1ccccc1)Nc1nc2ccccc2s1,inactive
20,OCC(O)C1OCOC(C(O)CO)C1O (configuration not stated),inactive
21,Cc1ccc(CSc2nc(-c3ccccc3)c(C#N)c(=O)[nH]2)cc1,inactive
22,COc1ccc(S(=O)(=O)N2CCc3ccccc32)cc1C(=O)Nc1cc(S(C)(=O)=O)ccc1Cl,inactive
23,O=C1CC(c2ccccc2)C(c2ccccc2)=NN1 (configuration not stated),inactive
